“And” between values parts separate entries of the source, which are not always exact repeats. Identical values can stand only once. Inconclusive results are not listed. Values without a mark were called inactive. The source made the active and inactive calls. Calls follow the shape of the dose curve; as a rule, active = well fitted curve in the direction sought with a large enough effect; inconclusive = small, poorly fitted or top-dose-only effect, or another doubt; inactive = no such curve, though single readings can be large; an effect the other way counts as inactive or inconclusive.
What was measured:
[1] = Viability qHTS for spleen associated tyrosine kinase inhibitor (SYKi) naive MV4-11 cells (AID 1963823); also: nearly all actives have a fitted effect of over 40% in size
In short: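 Cells: MV4-11, SYK inhibitor naive, 500 per well. Treatment: library compounds, 72 hr, 37 C, 5% CO2. Read-out: CellTiter-Glo luminescence after 10 min RT.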

[2] = Viability qHTS for spleen associated tyrosine kinase inhibitor (SYKi) drug resistant MV4-11 cells (AID 1963824); also: nearly all actives have a fitted effect of over 35% in size
In short: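 SYK inhibitor-resistant MV4-11 AML cells, 500 per well, added to predispensed compounds and incubated 72 hr at 37 C, 5% CO2. Viability measured by CellTiter-Glo luminescence after 10 min at room temperature.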

[3] = Cellular viability qHTS for adrenocortical cancer (ACC) cell line SW-13 (AID 1963989); details: SW-13 ACC cells viability, CellTiter-Glo, 48 h; activity (max response): hits give low values; also: nearly all actives have a fitted effect of over 65% in size;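 as to activity (max response): cells grown in serum-free medium with ITS supplement; % is scaled to controls: 0 for no effect and ±100 for the full control effect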
In short: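 Here, serum-free SW-13 cultures were dosed up to 46 uM. Following 48 h, ATP-dependent luminescence (CellTiter-Glo) reported viable cells, and logistic modeling produced IC50 values.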

[4] = Cellular viability qHTS for adrenocortical cancer (ACC) cell line NCI-H295R (AID 1963990); also: nearly all actives have a fitted effect of over 60% in size
In short: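 Viability of NCI-H295R after 48 h of treatment (final up to 46 uM) measured through cellular ATP luminescence.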
Potency is read from the fitted curve at half-maximal effect.

Compound	Potency [1]	Potency [2]	activity (max response) [3]	Potency [4]	Potency [3]
NC(=S)N/N=C/c1cccnc1	inactive	inactive	-1.7%	inactive	–
CC(=O)O[C@H]1CC[C@@]2(C)C(=CC[C@@H]3[C@@H]2CC[C@]2(C)C(C(C)=O)=CC[C@@H]32)C1	inactive	inactive	8.77%	inactive	–
CC1=C2C[C@H]3[C@@H](CC[C@@H]4C[C@H](NS(C)(=O)=O)CC[C@@]43C)[C@@H]2CC[C@@]2(C1)O[C@@H]1C[C@H](C)CN[C@H]1[C@H]2C	9.34 µM (active)	4.68 µM (active)	–	17.8 µM (active)	25.1 µM (active)
O=C(O)/C=C\C(=O)O	inactive	inactive	6.23%	inactive	–
CCc1cc(C(N)=O)ccc1-n1nc(C(C)C)c2c(-n3cnc(-c4cnn(C)c4)c3)ccnc21	0.372 µM (active)	0.59 µM (active)	–	7.94 µM (active)	2.82 µM (active)
CC(O)(P(=O)(O)O)P(=O)(O)O	inactive	inactive	14.2%	inactive	–
CC(=O)c1ccc2c(c1)c1cc(C(C)=O)ccc1n2CCNC(C)C	0.372 µM (active)	0.525 µM (active)	–	1.58 µM (active)	1.58 µM (active)
COc1ccc(-c2cc(=O)c3c(O)cc(O[C@@H]4O[C@H](CO[C@@H]5O[C@@H](C)[C@H](O)[C@@H](O)[C@H]5O)[C@@H](O)[C@H](O)[C@H]4O)cc3o2)cc1O	inactive	inactive	-2.14% and 4.75%	inactive	–
CC[C@@H]1[C@H](F)C(=O)N[C@@H]1COc1nccc2cc(C(N)=O)c(OC)cc12	11.8 µM (active)	14.8 µM (active)	-21.5%	inactive	–
C[C@H](CN(C)C)Oc1nc(Nc2cc3cccc(Cl)c3cn2)cnc1C#N	259 nM (active) and 934 nM (active)	411 nM (active) and 934 nM (active)	-6.08%	2.24 µM (active)	–
CC(C)(Cc1ccc2ccccc2c1)NC[C@@H](O)COc1cccc(Cl)c1C#N	6.61 µM (active)	6.61 µM (active)	–	6.31 µM (active)	6.31 µM (active)
CCC(C(=O)OCCOCCN(CC)CC)c1ccccc1 (stereo not drawn)	inactive	inactive	-6.83%	inactive	–
CCCCCCCCCCCCCCCCOCCCOP(=O)(O)COC(CO)Cn1ccc(N)nc1=O (stereo not drawn)	2.59 µM (active)	3.26 µM (active)	-4.49%	inactive	–
Cc1cc(I)ccc1Nc1c(C(=O)NOCC2CC2)cc(F)c(F)c1F	2.31 µM (active)	2.59 µM (active)	–	3.98 µM (active)	3.16 µM (active)
CC(C)(O)CS(=O)(=O)Nc1ccc2c(c1)CCN(C(=O)COc1cccnc1)C2	0.0209 µM (active)	0.0295 µM (active)	–	0.112 µM (active)	0.282 µM (active)
COc1ccc2cc(OCC3(C(=O)O)CN(C(=O)c4ccc(F)cc4)C3)ccc2c1	inactive	inactive	-4.74%	inactive	–
CN1CCC(c2c(O)cc(O)c3c(=O)cc(-c4ccccc4Cl)oc23)C1CO (stereo not drawn)	0.742 µM (active)	0.59 µM (active)	–	3.16 µM (active)	3.16 µM (active)
NC[C@@](O)(c1ccc(Cl)cc1)c1ccc(-c2cn[nH]c2)cc1	2.06 µM (active) and 3.32 µM (active)	3.26 µM (active) and 6.61 µM (active)	–	10 µM (active)	12.6 µM (active)
CCC1CCCCN1C(=O)n1ncc(C(O)(c2ccccc2)c2ccccc2)n1 (stereo not drawn)	11.8 µM (active)	5.25 µM (active)	–	28.2 µM (active)	15.8 µM (active)
C[C@@H](Oc1cc(C(=O)Nc2ccc(C(=O)N3CCN(C)CC3)cc2)nnc1N)c1c(Cl)ccc(F)c1Cl	1.66 µM (active)	2.63 µM (active)	–	2.82 µM (active)	17.8 µM (active)
CC(C)CNc1ccnc(NCc2csc(-c3ccccc3)n2)n1	1.66 µM (active)	1.16 µM (active)	–	11.2 µM (active)	11.2 µM (active)
O=C1[C@H](CC[C@H](O)c2ccc(F)cc2)[C@@H](c2ccc(O)cc2)N1c1ccc(F)cc1	20.6 µM (active) and 20.9 µM (active)	14.6 µM (active) and 20.9 µM (active)	-3.67% and -14.5%	inactive	–
